From PubChem BioAssay (NCI) come the findings set out here.

This is part of a sample that, as a whole, favours compounds with a hit. Of some 83,000 tested, about 20% had one in any assay.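 The test compound was applied at a single concentration to cells in 96-well plates for 48 hours, and percent growth was recorded.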 Unmarked numbers belong to inactive results. Calls of active or inactive are those of the source. Rule for the calls: active = growth percent below 10; inactive = the rest.

Among the test systems are SR leukemia; RPMI-8226 leukemia; OVCAR-8 ovarian; OVCAR-5 ovarian; OVCAR-4 ovarian; SK-OV-3 ovarian; IGROV1 ovarian; OVCAR-3 ovarian; HS 578T breast; NCI/ADR-RES ovarian.
What all share (test): NCI-60 one-dose screen, 48 h (100 = growth as untreated, 0 = no growth, -100 = all killed)
What all share (settings): 10 µM unless noted

Regarding `Oc1ccc(C(c2ccc(O)cc2)c2ccc(Br)cn2)cc1`, the growth in the assay with SR leukemia is 104%; with RPMI-8226 leukemia, 119%; in the assay with OVCAR-8 ovarian, 2.17% (active); in the assay on OVCAR-5 ovarian, 78.4%; in the assay with OVCAR-4 ovarian, -38.1% (active); in the assay with SK-OV-3 ovarian, 65.4%. Also, the growth with IGROV1 ovarian was 11.8%; with OVCAR-3 ovarian it was -37.4% (active); with HS 578T breast it was -35.6% (active); in the assay on NCI/ADR-RES ovarian, -38.7% (active).
Regarding `CCCCCC(=O)Oc1ccc(/C(=C(/C)Cc2ccc(OC)cc2)c2ccc(OCCCN(C)C)cc2)cc1`, the growth in the assay on SR leukemia is 10.9%; in the assay on RPMI-8226 leukemia, 82.7%; in the assay with OVCAR-8 ovarian it was 96.2%; in the assay with OVCAR-5 ovarian, 96.4%; in the assay with OVCAR-4 ovarian it was 71.4%; with SK-OV-3 ovarian, 81.5%. Also, the growth with IGROV1 ovarian was 63.9%; in the assay with OVCAR-3 ovarian it was 86.5%; in the assay on HS 578T breast, 59.9%; with NCI/ADR-RES ovarian it was 88.2%.
With `Cc1cnc(C(=O)Nc2nc3ccc(S(=O)(=O)Nc4ccc(C5(C(F)(F)F)CC5)cc4)cc3[nH]2)cn1`, the growth with SR leukemia is 18.9%; with RPMI-8226 leukemia it was 6.96% (active); in the assay on OVCAR-8 ovarian, 25.8%; in the assay with OVCAR-5 ovarian, 38.8%; in the assay with OVCAR-4 ovarian it was 32.9%; in the assay on SK-OV-3 ovarian it was 36.9%. For the same compound, the growth with IGROV1 ovarian was 31.4%; with OVCAR-3 ovarian, -19.3% (active); in the assay with HS 578T breast it was 8.52% (active); in the assay with NCI/ADR-RES ovarian, 15.8%.
As for `CCNC(=O)Oc1ccc(/C(=C(\C)c2ccccc2)c2ccc(OCCN(CC)CC)cc2)cc1`, the growth with SR leukemia was 26.1%; in the assay on RPMI-8226 leukemia, 74.6%; in the assay on OVCAR-8 ovarian it was 78.3%; with OVCAR-5 ovarian, 88.2%; in the assay on OVCAR-4 ovarian, 80.8%; with SK-OV-3 ovarian, 83.9%. For the same compound, the growth in the assay on IGROV1 ovarian is 84.3%; with OVCAR-3 ovarian, 93.7%; in the assay with HS 578T breast, 69%; in the assay with NCI/ADR-RES ovarian it was 85%.
In the case of `COc1ccc(/C=N/NC(=O)c2cnn3c2NC(c2ccccc2)C3)cc1OC` (stereo not given), the growth in the assay on SR leukemia was 32.3%; in the assay on RPMI-8226 leukemia it was 83.2%; with OVCAR-8 ovarian it was 75.3%; in the assay on OVCAR-5 ovarian, 92.1%; in the assay on OVCAR-4 ovarian, 107%; with SK-OV-3 ovarian, 78.9%. Further, the growth in the assay with IGROV1 ovarian is 59.6%; in the assay on OVCAR-3 ovarian, 18%; in the assay on HS 578T breast, 68%; in the assay with NCI/ADR-RES ovarian, 85.5%.
As to `CCc1ccc(-c2cn3ccnc3c(-c3ccc4ncn(Cc5ccccc5)c4c3)n2)cc1`, the growth in the assay with SR leukemia is 50.1%; in the assay with RPMI-8226 leukemia it was 44.6%; in the assay with OVCAR-8 ovarian it was 69.2%; with OVCAR-5 ovarian, 85.1%; in the assay with OVCAR-4 ovarian it was 64.9%; with SK-OV-3 ovarian, 99.4%. Further, the growth with IGROV1 ovarian is 75%; in the assay with OVCAR-3 ovarian, 68.8%; in the assay with HS 578T breast, 78.2%; in the assay with NCI/ADR-RES ovarian, 58.8%.
Regarding `COc1cc(C2=C(c3cn(C)c4ccccc34)COC2=O)cc(OC)c1OC`, the growth was 8.24% (active) in the assay on SR leukemia; 15.2% in the assay on RPMI-8226 leukemia; 24.8% with OVCAR-8 ovarian; 17.3% in the assay on OVCAR-5 ovarian; 21.4% in the assay with OVCAR-4 ovarian; 28.3% with SK-OV-3 ovarian. The growth in the assay on IGROV1 ovarian is 11.1%; in the assay on OVCAR-3 ovarian, -13.8% (active); in the assay on HS 578T breast it was -6.29% (active); in the assay with NCI/ADR-RES ovarian it was 13%.
Take `Cc1ccc(NS(=O)(=O)c2ccc(-c3cnc(C4CC4)o3)cc2)cc1C(F)(F)F`: the growth in the assay with SR leukemia was 28.6%; in the assay on RPMI-8226 leukemia it was 55.2%; with OVCAR-8 ovarian it was 78.5%; in the assay with OVCAR-5 ovarian, 93.2%; with OVCAR-4 ovarian, 69.4%; in the assay with SK-OV-3 ovarian, 86.8%. The growth is 51.8% in the assay on IGROV1 ovarian, 24.5% in the assay with OVCAR-3 ovarian, 69% in the assay on HS 578T breast and 43.3% in the assay on NCI/ADR-RES ovarian.
Take `O=C(O)c1ccc(NCc2cn(-c3ccc(C(F)(F)F)cc3)nc2-c2ccc(C(=O)O)cc2)cc1`: the growth with SR leukemia was 97.3%; in the assay with RPMI-8226 leukemia it was 112%; with OVCAR-8 ovarian, 103%; in the assay on OVCAR-5 ovarian it was 103%; with OVCAR-4 ovarian it was 111%; in the assay with SK-OV-3 ovarian, 113%. Further, the growth in the assay with IGROV1 ovarian was 106%; with OVCAR-3 ovarian, 115%; in the assay with HS 578T breast it was 107%; in the assay on NCI/ADR-RES ovarian it was 104%.
With `COc1ccc(C(C)=O)c(OC)c1`, the growth in the assay with SR leukemia is 119%; in the assay with RPMI-8226 leukemia it was 100%; with OVCAR-8 ovarian, 109%; with OVCAR-5 ovarian it was 90.2%; in the assay on OVCAR-4 ovarian, 103%; in the assay with SK-OV-3 ovarian, 105%. The growth in the assay on IGROV1 ovarian is 127%; in the assay on OVCAR-3 ovarian, 117%; in the assay on HS 578T breast it was 113%; with NCI/ADR-RES ovarian it was 108%.
On to `Nc1c(C(=O)Nc2cccc3cnccc23)sc2nc3c(cc12)C(=O)CCC3`, for which the growth in the assay with SR leukemia is 59.5%; with RPMI-8226 leukemia, 88.9%; in the assay on OVCAR-8 ovarian it was 100%; in the assay with OVCAR-5 ovarian, 107%; in the assay on OVCAR-4 ovarian, 102%; in the assay with SK-OV-3 ovarian it was 96.5%. Also, the growth is 87.9% in the assay on IGROV1 ovarian, 93.4% in the assay with OVCAR-3 ovarian, 84.3% with HS 578T breast and 102% in the assay with NCI/ADR-RES ovarian.
As to `Cn1c(N2NC(=O)C(N=Nc3ccc(S(N)(=O)=O)cc3)C2=O)nc(-c2ccco2)c(C#N)c1=O` (stereo not given), the growth in the assay with SR leukemia is 1.63% (active); with RPMI-8226 leukemia it was 3.99% (active); in the assay with OVCAR-8 ovarian, 90.2%; in the assay on OVCAR-5 ovarian, 115%; in the assay with OVCAR-4 ovarian, 59.2%; with SK-OV-3 ovarian, 102%. The growth with IGROV1 ovarian was 30.7%; in the assay with OVCAR-3 ovarian, 72.7%; in the assay on HS 578T breast it was 104%; in the assay on NCI/ADR-RES ovarian it was 93%.
